GRIN3A LBD mod – NR3A (human) ligand-binding domain modulation. NR3A LBD differential scanning fluorimetry, Tm shift; 0% = protein alone, 100% = glycine-bound protein. Tm shift relative to glycine control, % at 25 µM. 340,000 compounds, 2.5% hits. AID 1259313;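 active means melting temperature shift of at least 10% of the positive control shift, at one fixed dose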
FAS-TE inh – blocks the thioesterase domain of human fatty acid synthase; P49327; recombinant FAS-TE, OMFH fluorogenic substrate, fluorescence endpoint; inhibition, % at 15 µM; 360,000 compounds, 0.67% hits;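 active means compounds whose normalised, plate-corrected inhibition of enzyme fluorescence in the single-dose primary screen is 50% or more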
Myeloid diff MLP – compounds promoting myeloid differentiation | ER-HoxA9 myeloid progenitors, lysozyme-GFP differentiation, flow cytometry | calls only at 10 µM | 360,000 compounds, 1% hits;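 active means normalized GFP-positive differentiation at or above the plate's own cutoff, the solvent-only control mean plus 3 SD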;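 further: cells exposed to compound for four days before flow analysis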
MPTP inh – inhibitors of mitochondrial permeability transition pore | isolated mouse mitochondria, Ca2+ swelling absorbance, 30 min | inhibition, % at 10 µM | 360,000 compounds, 1.4% hits;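 active means inhibition of 50% or more, scaled per plate between neutral and stimulator controls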
rCAG binder – molecules binding r(CAG) RNA repeats | r(CAG) RNA repeat, TO-PRO-1 dye displacement fluorescence | inhibition, % at 3 µM | 370,000 compounds, 1.3% hits | AID 651821;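 active means inhibition above the plate cutoff, the mean of all test compounds on that plate plus 3 SD, cut at about 35% in these data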;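 further: higher means more dye released from RNA so lower well fluorescence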
Large screens that a line does not name were inactive. Shown are actives, neighbours in structure and some others; about 5.7% of the full set was active somewhere.

CC(C)COc1ccc(-c2nn(-c3ccccc3)cc2C(=O)Nc2nccs2)cc1	GRIN3A LBD mod 10
O=C(N[C@@H](Cc1cccnc1)C(=O)N1CCC[C@H]1C(=O)NCCc1ccccc1Cl)c1ccc(Cl)c(Cl)c1	none (no result: GRIN3A LBD mod, FAS-TE inh, Myeloid diff MLP, MPTP inh)
Clc1nc(-c2ccccn2)nc2scc(-c3ccccc3)c12	GRIN3A LBD mod 23.5, Myeloid diff MLP inconclusive
Cc1ccc(NC(=O)c2ccc(NC3=NC4CS(=O)(=O)CC4S3)cc2)cc1 (stereo not given)	none
Cc1ccccc1N=C1NC(=O)/C(=C/c2cccn2-c2cccc(C(=O)O)c2)S1	none (no result: FAS-TE inh, Myeloid diff MLP, MPTP inh)
O=C(NCc1ccccn1)c1cc(-c2ccc(-c3ccccc3)cc2)nc2ccccc12	Myeloid diff MLP active
CC(C)(C)n1nnnc1C(c1ccccc1)N1CCN(C/C=C/c2ccccc2)CC1 (stereo not given)	Myeloid diff MLP active (no result: GRIN3A LBD mod)
Cc1ccc(S(=O)(=O)N2CCOC2CNC(=O)C(=O)NCc2ccccn2)cc1 (stereo not given)	none
COc1ccc(C2=NOC(Cn3nc(-c4ccccc4)cc3C(=O)NCc3ccccc3OC)C2)cc1 (stereo not given)	GRIN3A LBD mod 25
Cc1nn(C)cc1/C=N/NC(=S)Nc1ccc(Cl)cc1Cl	GRIN3A LBD mod 18.0
Cc1cccc(NC(=S)NC(NC(=O)c2ccco2)C(Cl)(Cl)Cl)c1 (stereo not given)	none
C[C@@H](CSc1ccc(Br)cc1)CN1CC[C@H](C(C)(C)C)CCC1=O	GRIN3A LBD mod 10
c1cc2c3c(cccc3c1)NC1(CCC3(CC1)Nc1cccc4cccc(c14)N3)N2	GRIN3A LBD mod 18
Cc1nc2ccc(NC(=O)[C@H](C)N3C(=O)C4CC=CCC4C3=O)cc2s1 (stereo not given in full)	none
CCOc1cc(/C=N/O)cc(Br)c1OCc1ccc(Cl)cc1	GRIN3A LBD mod 13
CC(=O)C[C@@H](O)CC(=O)[C@@H]1OC(=O)[C@H](C)CCCCc2ccccc21	none
CC(=O)CC[C@H]1CC[C@]2(CCCN(C(=O)C3CCCCC3)C2)O1	none (no result: GRIN3A LBD mod, FAS-TE inh, Myeloid diff MLP, MPTP inh)
CN(C)c1ccc(N=C/C=C2\N(C)c3ccccc3C2(C)C)cc1	Myeloid diff MLP active
CCCN1C(=O)/C(=C2/C=Cc3ccccc3N2CC)SC1=S	Myeloid diff MLP active
Cc1nn(-c2ccccc2)c(Cl)c1/C=N/NC(=O)c1cccc(S(=O)(=O)N2CCCC2)c1	none
O=C(COc1ccc(NC(=O)c2cccs2)cc1)c1ccc(F)cc1	GRIN3A LBD mod 27
COc1ccc(NC(=O)COC(=O)c2ccccc2SCC(=O)N2CCCC2)cc1	GRIN3A LBD mod 19.5
O=C(Nc1ccc(Cl)cc1)c1nc[nH]c1C(=O)NCc1ccccc1	GRIN3A LBD mod 24.4
C/C(=N\Nc1nc(-c2ccccc2O)nc2ccccc12)c1ccccc1	GRIN3A LBD mod 13.4
COC(=O)c1ccc(Cn2nc(C(F)(F)F)cc2C)cc1	GRIN3A LBD mod 17
CN1C(=O)C[C@@](C#N)(C(=O)NCc2ccc3c(c2)OCO3)[C@H]1c1ccccc1	none (no result: GRIN3A LBD mod, FAS-TE inh, Myeloid diff MLP, MPTP inh)
O=C(N/N=C/c1c(Nc2cccc(C(F)(F)F)c2)nc2ccccn2c1=O)c1ccccc1[N+](=O)[O-]	GRIN3A LBD mod 10.3
CC(C)c1ccc(NC(=O)c2ccc(NC3=NC4CS(=O)(=O)CC4S3)cc2)cc1 (stereo not given)	GRIN3A LBD mod 16.4
CCC(=O)Oc1c(S(=O)(=O)c2ccc(C)cc2)c(C)nn1C(C)(C)C	GRIN3A LBD mod 15.1
Cc1nc(NC(=O)c2cc3ccccc3o2)sc1C	none
Cc1ccc(C2=CSC3=NNC4(CCCCC4)NN23)cc1	Myeloid diff MLP active
O=C(Nc1nccs1)c1cn(-c2ccccc2)nc1-c1ccccc1	none
CCOC(=O)C1CSCCS(=O)(=O)N1Cc1ccc(F)cc1 (stereo not given)	none (no result: GRIN3A LBD mod, FAS-TE inh, Myeloid diff MLP, MPTP inh)
CC(C)(C)SCCNC(=O)/C=C/c1ccc([N+](=O)[O-])cc1	none
COc1ccc(-c2csc3ncnc(N4CCN(c5cccc(Cl)c5)CC4)c23)cc1	GRIN3A LBD mod 17.6 (no result: rCAG binder)
CN1CCCN(S(=O)(=O)c2cccc(C(F)(F)F)c2)c2nc3ccccc3nc21	Myeloid diff MLP active
COC(=O)c1cc(-n2cccc2)ccc1N1CCOCC1	none
CCN(C(=O)C1CCN(S(=O)(=O)c2ccc3c(c2)oc(=O)n3C)CC1)c1cccc(C)c1	Myeloid diff MLP active
COC(=O)[C@@]12C[C@@H](CC(=O)N3CCOCC3)C(=O)N(Cc3ccc4c(c3)OCO4)C1=CCC(C)(C)C2	none (no result: GRIN3A LBD mod, FAS-TE inh)
Cc1ccc(NS(=O)(=O)c2ccc(NC(=O)CN(c3cc([N+](=O)[O-])ccc3C)S(C)(=O)=O)cc2)c(C)c1	GRIN3A LBD mod 13
CCOC(=O)C1CCCN(C(=O)c2cc(-c3ccc(C)cc3)nc3ccccc23)C1 (stereo not given)	none
O=C(NC1CCCC1)[C@@H]1CCCN1C(=O)[C@@H](NC(=O)N1CCOCC1)C1CCCCC1	none (no result: GRIN3A LBD mod, FAS-TE inh, Myeloid diff MLP, MPTP inh)
O=C(NC1CCC1)c1ccc(C#CC2CC2)c[n+]1[O-]	none (no result: GRIN3A LBD mod, FAS-TE inh, Myeloid diff MLP, MPTP inh)
CC1(c2ccccc2)NC(=O)N(CC(=O)Nc2ccc(Cl)c(S(=O)(=O)N3CCCCC3)c2)C1=O (stereo not given)	Myeloid diff MLP active
O=C(N/N=C/c1ccccn1)c1cccc(S(=O)(=O)Nc2ccccc2Cl)c1	none
O=C(O)CN1C(=O)SC(Nc2ccccc2C(=O)O)C1=O (stereo not given)	none
N#Cc1cccc(NC(=O)CSc2nnc(-c3n[nH]c4ccccc34)o2)c1	GRIN3A LBD mod 71
CC1CCCCC12NC(=O)N(CC(=O)N1CCN(S(=O)(=O)Cc3ccccc3)CC1)C2=O (stereo not given)	none
CNc1cncc(-c2ccoc2)n1	none (no result: GRIN3A LBD mod)
CCCN(CC(=O)Nc1ccccc1C)C(=O)/C=C/c1ccc(OC)c(OC)c1	none (no result: GRIN3A LBD mod)
CC(C)C[C@H](NC(=O)N1CCn2c1nc1ccccc12)C(=O)NCc1ccco1	Myeloid diff MLP active
C/C(=N\NC(=O)Cc1cccc2ccccc12)c1ccncc1	none
O=C(NC12CC3CC(CC(C3)C1)C2)c1ccc(N2CCNCC2)c([N+](=O)[O-])c1	Myeloid diff MLP active
COc1cccc(NC(=O)CCN2C(=O)c3ccccc3S2(=O)=O)c1	none
Cc1cc(C(=O)Nc2ccc(S(=O)(=O)N3CCOCC3)cc2)ccc1[N+](=O)[O-]	GRIN3A LBD mod 30
Clc1ccc(-n2cc(-c3ccc(Br)cc3)[n+]3c2CCCCC3)cc1	none
O=C(O)c1cccc(NS(=O)(=O)c2cc(S(=O)(=O)c3ccc(Cl)cc3)ccc2Cl)c1	GRIN3A LBD mod 16
O=c1c(C/C=C/c2ccccc2)c(O)ccn1CCc1c[nH]c2ccccc12	none
